Records with an inconclusive call do not appear. The source made the active and inactive calls.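 Rule for the calls, unless noted: active = compound that reduces growth-factor-driven endothelial tube area in a mixed cell culture, no cutoff stated; inactive = the rest.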
Experiments:
[1] = stimulators of insulin release from INS-1E, primary screen, cell-based, 5 mM glucose, NPC library (AID 1117329;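 active = compound raises insulin release from rat beta cells at 5 mM glucose, no numeric limit stated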); details: rat INS-1E insulin secretion, at 10 µM, stronger effect = higher value
[2] = growth inhibition of GSK3B-pretreated HCT116 cells – cell-based, CellTiter-Glo, 0.2 to 20 µM (AID 1117336;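 active = compounds lowering colon cancer cell viability after pretreatment blocking the GSK3B kinase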); details: HCT116 viability after GSK3B inhibitor, at 20 µM, stronger effect = higher value
[3] = inhibition of endothelial tube formation, primary screen, imaging, VEGF stimulated, CD31 staining, tube area, NPC library (AID 1117340); details: VEGF-stimulated ADSC/ECFC co-culture, at 10 µM, stronger effect = higher value
[4] = glucagon-like peptide 1 release enhancers, primary assay, NCI-H716 cell line, NPC library (AID 1117341;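 active = compound raises GLP1 secretion from the human gut endocrine cells, with no numeric limit stated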); details: NCI-H716 cells, at 10 µM, stronger effect = higher value
[5] = HCT116 colon cancer cell growth inhibition, primary screen, CellTiter-Glo luminescence, NPC library (AID 1117342;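 active = compounds that lower survival of HCT116 colon cancer cells in the luminescence readout, no numeric limit stated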); details: at 20 µM (top of the series)
[6] = CellTiter-Glo luminescent readout of SW480 viability loss, NPC library primary (AID 1117343;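 active = compounds that lower viability of the colon cancer cells in the luminescence readout, with no numeric limit stated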); details: CellTiter-Glo luminescence; at 20 µM (top of the series)
[7] = decreased DLD-1 cellular survival, CellTiter-Glo luminescent readout, NPC compound collection, primary HTS (AID 1117346;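 active = compounds that lower survival of DLD-1 colon cancer cells in the luminescence readout, no cutoff given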); details: DLD-1 viability, CellTiter-Glo luminescence; at 20 µM (top of the series)
[8] = target: 6-phosphogluconate dehydrogenase, decarboxylating (Homo sapiens) (UniProt P52209); assay: 6PGD enzyme inhibitors, primary screen, biochemical, human, recombinant enzyme, NADPH absorbance (AID 1159550;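 active = at least 20% inhibition of 6-phosphogluconate dehydrogenase activity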); details: recombinant 6PGD, NADPH absorbance 341 nm; at 10 µM; stronger effect = higher value
6-phosphogluconate dehydrogenase, decarboxylating (Homo sapiens), sequence (P52209 whole entry, looked up): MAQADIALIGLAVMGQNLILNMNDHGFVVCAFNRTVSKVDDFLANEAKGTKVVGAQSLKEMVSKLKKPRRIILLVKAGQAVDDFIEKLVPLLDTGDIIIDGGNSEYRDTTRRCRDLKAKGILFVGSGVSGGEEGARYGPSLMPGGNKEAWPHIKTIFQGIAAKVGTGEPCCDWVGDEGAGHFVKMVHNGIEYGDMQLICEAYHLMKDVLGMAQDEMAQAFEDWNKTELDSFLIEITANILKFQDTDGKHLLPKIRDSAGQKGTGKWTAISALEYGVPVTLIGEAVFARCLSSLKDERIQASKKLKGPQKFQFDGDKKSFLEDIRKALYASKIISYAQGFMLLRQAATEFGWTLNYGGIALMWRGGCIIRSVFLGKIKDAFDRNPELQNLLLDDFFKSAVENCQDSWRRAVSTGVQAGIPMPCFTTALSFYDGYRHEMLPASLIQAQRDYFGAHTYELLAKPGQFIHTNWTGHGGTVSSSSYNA

[9] = differential killing of epithelial or mesenchymal cells, primary screen, imaging, PC-3E GFP, TEM4-18 mCherry, co-culture (AID 1345086;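 active = compounds killing one labelled cell type while sparing the other, by normalised counts and ratio limits, not self-fluorescent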;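 for all read-outs here: cells exposed to compound for 72 h before imaging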;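 for red/green cell ratio (normalised): normalised mesenchymal count divided by normalised epithelial count so high means epithelial killing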); details: imaging cell counts, at 1 µM; for red/green cell ratio (normalised): actives lie on both sides, counts scaled to control wells, 1 = unselective
[10] = tested on: Aerobactin synthetase IucA (Klebsiella pneumoniae); assay: IucA aerobactin synthetase inhibitors, biochemical, Tocris library, absorbance (AID 1345561; call rule not given here;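 note: 100% = enzyme without compound and 0% = no enzyme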); details: purified IucA enzyme assay, absorbance (OD) read-out; stronger effect = lower value;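 tested at 8 µM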
[11] = growth inhibition of DIPG glioma cells, dose response, cell-based, SU-DIPG-XVII, MIPE5.0, CellTiter-Glo, qHTS (AID 1347060; cut-off not given, nearly all actives have AC50 up to about 26 µM); details: SU-DIPG-XVII viability, CellTiter-Glo ATP luminescence
[12] = growth inhibition of DIPG glioma cells, dose response, cell-based, SU-DIPG-XIII, MIPE4.0, CellTiter-Glo, qHTS (AID 1347061; cut-off not given, nearly all actives have AC50 up to about 37 µM;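 note: cells exposed to compound for 48 hours before readout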); details: SU-DIPG-XIII viability, CellTiter-Glo ATP luminescence
[13] = growth inhibition of DIPG glioma cells, dose response, cell-based, JHH-DIPG-1, MIPE4.0, CellTiter-Glo, qHTS (AID 1347062; cut-off not given, nearly all actives have AC50 up to about 27 µM); details: JHH-DIPG-1 viability, CellTiter-Glo ATP luminescence
[14] = growth inhibition of DIPG glioma cells, dose response, cell-based, SU-DIPG-IV, MIPE4.0, CellTiter-Glo, qHTS (AID 1347063; cut-off not given, nearly all actives have AC50 up to about 30 µM;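 note: compound exposure lasted 48 hours before the viability readout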); details: SU-DIPG-IV viability, CellTiter-Glo ATP luminescence
[15] = growth inhibition of DIPG glioma cells, dose response, cell-based, SU-DIPG-XIII, MIPE5.0, CellTiter-Glo, qHTS (AID 1347064; cut-off not given, nearly all actives have AC50 up to about 23 µM); details: SU-DIPG-XIII viability, CellTiter-Glo ATP luminescence
[16] = measured here: epithelial PC-3E GFP cell survival
[17] = measured here: mesenchymal TEM4-18 mCherry cell survival

Cc1c(Cl)cccc1Nc1ccccc1C(=O)O
active: viability decrease (inhibition) [6] 68.1% | viability decrease (inhibition) [7] 93.6%
inactive: insulin secretion stimulation [1] 2.1% | viability decrease [2] -14.5% | tube area decrease [3] -8.8% | GLP1 secretion stimulation [4] 3.6% | inhibition of viability [5] 35.6% | inhibition [8] -12.8% | red/green cell ratio (normalised) [9] 0.86
0.93: normalised cell number [9, 17]
1.08: normalised cell number [9, 16]

CCN(CC)CCNC(=O)c1cc(S(C)(=O)=O)ccc1OC
0.93: normalised cell number [9, 16]
1.16: normalised cell number [9, 17]
inactive: insulin secretion stimulation [1] 0.1% | viability decrease [2] -23.6% | tube area decrease [3] 12% | GLP1 secretion stimulation [4] 0.7% | inhibition of viability [5] 1.13% | viability decrease (inhibition) [6] 10.9% | viability decrease (inhibition) [7] -4.3% | inhibition [8] -8.37% | red/green cell ratio (normalised) [9] 1.26

O=C(COc1ccc(Cl)cc1)N1CCN(Cc2ccc3c(c2)OCO3)CC1
0.9: normalised cell number [9, 17]
inactive: insulin secretion stimulation [1] 2.3% | tube area decrease [3] 3.4% | GLP1 secretion stimulation [4] 0.1% | inhibition [8] 11.5% | red/green cell ratio (normalised) [9] 0.96
active: viability decrease [2] 54% | inhibition of viability [5] 53.7% | viability decrease (inhibition) [6] 56.1% | viability decrease (inhibition) [7] 52.6%
0.94: normalised cell number [9, 16]

O=C1c2c(O)cccc2Cc2cccc(O)c21
active: tube area decrease [3] 108% | viability decrease (inhibition) [6] 61.6% | viability decrease (inhibition) [7] 53.6%
1.19: normalised cell number [9, 17]
1.25: normalised cell number [9, 16]
inactive: insulin secretion stimulation [1] 0.8% | viability decrease [2] 38.5% | GLP1 secretion stimulation [4] -2.2% | inhibition of viability [5] 30.9% | inhibition [8] -1.39% | red/green cell ratio (normalised) [9] 0.95

Cc1c(N(C)CS(=O)(=O)O)c(=O)n(-c2ccccc2)n1C
1.23: normalised cell number [9, 16]
1.35: normalised cell number [9, 17]
inactive: insulin secretion stimulation [1] -0.6% | viability decrease [2] 1.05% | tube area decrease [3] -53.1% | GLP1 secretion stimulation [4] 2.4% | inhibition of viability [5] 3% | viability decrease (inhibition) [6] 23.9% | viability decrease (inhibition) [7] 3.35% | inhibition [8] 19.3% | red/green cell ratio (normalised) [9] 1.09

CC(=O)Oc1cccc2c1C(=O)c1c(OC(C)=O)cc(C(=O)O)cc1C2=O
0.99: normalised cell number [9, 17]
active: viability decrease [2] 106% | tube area decrease [3] 6.3% | inhibition of viability [5] 100% | viability decrease (inhibition) [6] 59.1% | viability decrease (inhibition) [7] 64.3%
inactive: insulin secretion stimulation [1] 1.8% | GLP1 secretion stimulation [4] -2% | inhibition [8] -1.78% | red/green cell ratio (normalised) [9] 0.93
1.07: normalised cell number [9, 16]

NC(=O)NC(=O)Cc1ccccc1
1.19: normalised cell number [9, 16]
1.21: normalised cell number [9, 17]
inactive: insulin secretion stimulation [1] 1.3% | viability decrease [2] -10.2% | tube area decrease [3] 2.3% | GLP1 secretion stimulation [4] -2.2% | inhibition of viability [5] -3.67% | viability decrease (inhibition) [6] 38.8% | viability decrease (inhibition) [7] -11.6% | inhibition [8] 7.97% | red/green cell ratio (normalised) [9] 1.02

COc1ccc(C2C(=O)c3ccccc3C2=O)cc1
inactive: insulin secretion stimulation [1] 0.7% | viability decrease [2] 48.4% | tube area decrease [3] -33.4% | GLP1 secretion stimulation [4] -6% | inhibition of viability [5] 35.2% | viability decrease (inhibition) [6] 22.1% | viability decrease (inhibition) [7] 11% | inhibition [8] -16% | red/green cell ratio (normalised) [9] 0.84
1.14: normalised cell number [9, 16]
0.96: normalised cell number [9, 17]

C[N+]12CCC(CC1)C(OC(=O)C(O)(c1ccccc1)c1ccccc1)C2 (stereo not drawn)
inactive: insulin secretion stimulation [1] -0.3% | viability decrease [2] -30.2% | tube area decrease [3] 0.5% | GLP1 secretion stimulation [4] -3.1% | inhibition of viability [5] 10.6% | viability decrease (inhibition) [6] 22.9% | viability decrease (inhibition) [7] -13.7% | inhibition [8] 11.7% | red/green cell ratio (normalised) [9] 1.14
1.33: normalised cell number [9, 17]
1.17: normalised cell number [9, 16]

COc1ccc(-c2cc(C(F)F)nn2-c2ccc(S(N)(=O)=O)cc2)cc1F
1.1: normalised cell number [9, 17]
inactive: insulin secretion stimulation [1] -0.6% | viability decrease [2] -65.6% | tube area decrease [3] 10.3% | GLP1 secretion stimulation [4] 5.7% | inhibition of viability [5] 22.3% | viability decrease (inhibition) [6] 6.3% | viability decrease (inhibition) [7] 1.8% | inhibition [8] -12.8% | red/green cell ratio (normalised) [9] 0.98
1.12: normalised cell number [9, 16]

O=C1CCc2cc(OCCCCc3nnnn3C3CCCCC3)ccc2N1
inactive: insulin secretion stimulation [1] -1.5% | viability decrease [2] -19.3% | tube area decrease [3] 0.2% | GLP1 secretion stimulation [4] -1.1% | inhibition of viability [5] -0.27% | viability decrease (inhibition) [6] 36.4% | viability decrease (inhibition) [7] -12.1% | inhibition [8] 1.01% | red/green cell ratio (normalised) [9] 1.09 | remaining activity [10] 118% | outcome [11] | outcome [12] | outcome [13] | outcome [14] | outcome [15]
0.94: normalised cell number [9, 17]
0.86: normalised cell number [9, 16]

c1ccc(CN(CC2=NCCN2)c2ccccc2)cc1
1.24: normalised cell number [9, 16]
inactive: insulin secretion stimulation [1] 11.3% | viability decrease [2] -68.5% | tube area decrease [3] 23.2% | GLP1 secretion stimulation [4] -1.9% | inhibition of viability [5] 15.7% | viability decrease (inhibition) [6] 22% | viability decrease (inhibition) [7] 0.7% | inhibition [8] -4.52% | red/green cell ratio (normalised) [9] 1.08 | remaining activity [10] 98.2%
1.34: normalised cell number [9, 17]

CC(C)(Oc1ccc(Cl)cc1)C(=O)O
inactive: insulin secretion stimulation [1] -2.3% | viability decrease [2] -12.6% | tube area decrease [3] -2.8% | GLP1 secretion stimulation [4] 4.6% | inhibition of viability [5] 13.2% | viability decrease (inhibition) [6] 12.2% | viability decrease (inhibition) [7] -5.25% | inhibition [8] -17.2% | red/green cell ratio (normalised) [9] 0.77 | remaining activity [10] 92.9%
1.11: normalised cell number [9, 16]
0.86: normalised cell number [9, 17]

COc1ccc(CN(CCN(C)C)c2ccccn2)cc1
1.12: normalised cell number [9, 17]
inactive: viability decrease [2] 3.3% | tube area decrease [3] 14.4% | GLP1 secretion stimulation [4] 1.2% | inhibition of viability [5] -7.7% | viability decrease (inhibition) [6] 22.5% | viability decrease (inhibition) [7] -34.8% | inhibition [8] 4.83% | red/green cell ratio (normalised) [9] 1.1 | remaining activity [10] 118%
active: insulin secretion stimulation [1] 68.9%
1.02: normalised cell number [9, 16]

Source: PubChem BioAssay
